In the supplement of paper PMC10849652:
About 8,800 targets were measured; listed, in parts, are those with a hit and a random draw of the rest. About 0.5% of all pairs of compound and target were hits.

Experiments:
Experiment in all cases: log2 fold change, soluble protein after heating vs DMSO (PISA); higher = thermal stabilisation; K562 lysate, 10 uM; active = over 0.2 and 3.5 SD of the protein, either way, in both replicates (recomputed)
nilotinib = compound: Cc1cn(-c2cc(NC(=O)c3ccc(C)c(Nc4nccc(-c5cccnc5)n4)c3)cc(C(F)(F)F)c2)cn1 [nilotinib]
Method in brief: (§1)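 A 30 min treatment with 10 μM compound was applied to crude K562 extract at 1 mg/mL protein in PBS pH 7.4 with 1 mM MgCl2. Heating for 3 min spanned 48°C-58°C, after which aliquots were pooled, adjusted to 0.5% NP-40 at 4°C and spun at 21,000xg for 90 min. TMTpro 16plex LC-MS/MS of the supernatant, with channel sums equalised, gave values recorded as log-two fold change in thermal stability against solvent controls, from duplicates.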

[1] = compound: Cc1nc(Nc2n[nH]c3c2CN(C(=O)N[C@H](CN(C)C)c2ccccc2)C3(C)C)c2sccc2n1
Method in brief: as §1

dasatinib = compound: Cc1nc(Nc2ncc(C(=O)Nc3c(C)cccc3Cl)s2)cc(N2CCN(CCO)CC2)n1 [dasatinib]
Method in brief: as §1

[2] = compound: Cc1ncc(-c2ccnc(Nc3ccc(S(C)(=O)=O)cc3)n2)n1C(C)C
Method in brief: as §1

[3] = compound: Cn1cc(-c2ccc3c(c2)CCN3C(=O)Cc2cccc(C(F)(F)F)c2)c2c(N)ncnc21
Method in brief: as §1

quisinostat = compound: Cn1cc(CNCC2CCN(c3ncc(C(=O)NO)cn3)CC2)c2ccccc21 [quisinostat]
Method in brief: as §1

tipifarnib = compound: Cn1cncc1[C@@](N)(c1ccc(Cl)cc1)c1ccc2c(c1)c(-c1cccc(Cl)c1)cc(=O)n2C [tipifarnib]
Method in brief: as §1

[4] = compound: NC(=O)Nc1cc(-c2cccc(F)c2)sc1C(=O)N[C@H]1CCCNC1
Method in brief: as §1

[5] = compound: NC(=O)c1cnc(N[C@@H]2CCCC[C@@H]2N)nc1Nc1cccc(-n2nccn2)c1
Method in brief: as §1

[6] = compound: NC1(c2ccc(-c3nc4ccn5c(=O)[nH]nc5c4cc3-c3ccccc3)cc2)CCC1
Method in brief: as §1

Measured: log2 fold change

HADHB (UniProt P55084)
Chain of UniProt P55084 (P55084 whole entry, looked up): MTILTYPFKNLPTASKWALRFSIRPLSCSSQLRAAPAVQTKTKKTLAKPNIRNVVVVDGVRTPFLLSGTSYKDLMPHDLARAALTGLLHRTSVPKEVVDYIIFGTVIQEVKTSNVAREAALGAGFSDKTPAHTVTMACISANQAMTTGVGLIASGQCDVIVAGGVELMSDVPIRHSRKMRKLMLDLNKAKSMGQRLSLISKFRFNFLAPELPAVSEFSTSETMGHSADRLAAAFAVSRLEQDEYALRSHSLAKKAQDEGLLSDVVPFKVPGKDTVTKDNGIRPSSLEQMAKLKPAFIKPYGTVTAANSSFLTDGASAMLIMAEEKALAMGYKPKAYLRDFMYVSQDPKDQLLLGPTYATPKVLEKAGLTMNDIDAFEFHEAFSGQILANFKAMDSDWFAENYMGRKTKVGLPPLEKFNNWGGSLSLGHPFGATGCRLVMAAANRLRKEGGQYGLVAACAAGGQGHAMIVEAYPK
inactive: nilotinib 0.052 | [1] -0.028 | dasatinib -0.026 | [2] 0.022 | [3] 0.066 | quisinostat -0.064 | tipifarnib 0.028 | [4] -0.122 | [5] -0.076 | [6] 0.073

HAUS5 (UniProt O94927)
inactive: nilotinib -0.014 | [1] 0.01 | dasatinib -0.071 | [2] -0.011 | [3] -0.015 | quisinostat -0.11 | tipifarnib 0.006 | [4] 0.079 | [5] 0.004 | [6] -0.02

HECTD4 (UniProt J3KPF0)
inactive: nilotinib 0.014 | [1] -0.009 | dasatinib -0.077 | [2] -0.007 | [3] 0.037 | quisinostat -0.145 | tipifarnib 0.016 | [4] 0.02 | [5] 0.011 | [6] 0.017

IFNGR1 (UniProt P15260)
Chain of UniProt P15260 (P15260 whole entry, looked up): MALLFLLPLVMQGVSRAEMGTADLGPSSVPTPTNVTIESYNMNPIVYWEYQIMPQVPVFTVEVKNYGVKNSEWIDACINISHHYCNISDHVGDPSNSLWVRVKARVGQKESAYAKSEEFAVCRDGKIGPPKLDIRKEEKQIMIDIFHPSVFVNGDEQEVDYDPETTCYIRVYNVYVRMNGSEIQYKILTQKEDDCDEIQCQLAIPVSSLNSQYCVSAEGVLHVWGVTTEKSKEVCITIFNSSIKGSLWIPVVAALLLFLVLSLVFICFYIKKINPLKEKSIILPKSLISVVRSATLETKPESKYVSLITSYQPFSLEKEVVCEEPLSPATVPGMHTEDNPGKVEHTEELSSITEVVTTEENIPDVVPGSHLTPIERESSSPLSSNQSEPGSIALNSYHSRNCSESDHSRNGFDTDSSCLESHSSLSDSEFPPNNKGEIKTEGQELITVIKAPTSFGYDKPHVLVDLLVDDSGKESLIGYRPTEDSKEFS
inactive: nilotinib 0.227 | [1] -0.068 | dasatinib -0.018 | [2] 0.133 | [3] -0.125 | quisinostat 0.047 | tipifarnib -0.08 | [4] 0.013 | [5] 0.084 | [6] -0.101

HDAC10 (UniProt Q969S8)
inactive: nilotinib -0.009 | [1] 0.023 | dasatinib -0.104 | [2] 0.032 | [3] 0.144 | quisinostat 0.245 | tipifarnib -0.123 | [4] 0.092 | [5] 0.111 | [6] -0.001

INF2 (UniProt Q27J81)
inactive: nilotinib -0.08 | [1] 0.055 | dasatinib 0.032 | [2] 0.034 | [3] -0.013 | quisinostat -0.051 | tipifarnib -0.079 | [4] 0.023 | [5] 0.005 | [6] -0.035

GLYR1 (UniProt Q49A26)
inactive: nilotinib 0.082 | [1] 0.02 | dasatinib -0.053 | [2] 0.053 | [3] -0.048 | quisinostat -0.119 | tipifarnib -0.12 | [4] -0.049 | [5] -0.012 | [6] 0.023

GTPBP2 (UniProt Q9BX10)
inactive: nilotinib 0.016 | [1] -0.009 | dasatinib -0.023 | [2] -0.014 | [3] 0.005 | quisinostat -0.136 | tipifarnib -0.079 | [4] 0.042 | [5] 0.04 | [6] 0.046

HMBOX1 isoform 5 (UniProt Q6NT76)
inactive: nilotinib 0.186 | [1] -0.038 | dasatinib -0.034 | [2] 0.078 | [3] 0.024 | quisinostat -0.008 | tipifarnib 0.077 | [4] 0.001 | [5] 0.041 | [6] -0.055

HDLBP, A0A024R4E5
inactive: nilotinib -0.011 | [1] 0.006 | dasatinib -0.038 | [2] 0.014 | [3] 0.015 | quisinostat -0.076 | tipifarnib 0.001 | [4] 0.018 | [5] -0.002 | [6] -0.022

HERC2 (UniProt O95714)
inactive: nilotinib -0.077 | [1] 0.017 | dasatinib 0.032 | [2] -0.034 | [3] 0.118 | quisinostat -0.061 | tipifarnib 0.007 | [4] 0.028 | [5] -0.047 | [6] 0.085

GOLGA1 (UniProt Q92805)
Chain of UniProt Q92805 (Q92805 whole entry, looked up): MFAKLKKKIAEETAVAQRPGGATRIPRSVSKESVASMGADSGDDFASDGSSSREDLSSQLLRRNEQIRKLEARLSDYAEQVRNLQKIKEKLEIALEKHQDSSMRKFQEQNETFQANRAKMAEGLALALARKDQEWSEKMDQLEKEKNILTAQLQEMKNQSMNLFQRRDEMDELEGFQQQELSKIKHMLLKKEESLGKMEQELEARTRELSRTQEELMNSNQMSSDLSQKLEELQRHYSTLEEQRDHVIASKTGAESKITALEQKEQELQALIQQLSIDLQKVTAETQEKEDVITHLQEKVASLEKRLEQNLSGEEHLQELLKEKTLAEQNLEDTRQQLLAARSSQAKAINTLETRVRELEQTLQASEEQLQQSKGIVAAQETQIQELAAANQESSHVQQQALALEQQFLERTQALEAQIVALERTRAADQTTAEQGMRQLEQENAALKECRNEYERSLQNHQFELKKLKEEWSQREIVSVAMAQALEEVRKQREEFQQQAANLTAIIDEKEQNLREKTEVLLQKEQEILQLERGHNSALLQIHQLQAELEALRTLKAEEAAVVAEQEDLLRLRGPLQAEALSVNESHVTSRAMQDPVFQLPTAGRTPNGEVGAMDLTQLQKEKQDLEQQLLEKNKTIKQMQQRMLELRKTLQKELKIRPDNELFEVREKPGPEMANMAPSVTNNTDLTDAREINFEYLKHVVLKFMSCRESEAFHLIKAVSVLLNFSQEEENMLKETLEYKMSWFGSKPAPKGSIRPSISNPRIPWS
inactive: nilotinib 0.033 | [1] -0.009 | dasatinib -0.026 | [2] -0.015 | [3] 0.022 | quisinostat -0.073 | tipifarnib -0.099 | [4] 0.042 | [5] 0.106 | [6] 0.004

GPR108 (UniProt Q9NPR9)
inactive: nilotinib 0.044 | [1] 0.033 | dasatinib -0.035 | [2] 0.011 | [3] -0.057 | quisinostat -0.063 | tipifarnib -0.088 | [4] -0.013 | [5] 0.046 | [6] -0.002

GORASP1 (UniProt Q9BQQ3)
inactive: nilotinib 0.011 | [1] -0.02 | dasatinib -0.019 | [2] 0.034 | [3] 0.048 | quisinostat 0.034 | tipifarnib -0.006 | [4] -0.071 | [5] 0.177 | [6] -0.11

GTF2A1 (UniProt P52655)
inactive: nilotinib 0.024 | [1] -0.047 | dasatinib 0.022 | [2] 0.095 | [3] 0.046 | quisinostat -0.039 | tipifarnib 0.021 | [4] -0.04 | [5] 0.007 | [6] -0.012

GPX4 (UniProt P36969)
inactive: nilotinib -0.011 | [1] -0.001 | dasatinib 0.01 | [2] 0.039 | [3] -0.024 | quisinostat -0.012 | tipifarnib -0.009 | [4] 0.02 | [5] -0.011 | [6] 0.011

HNRNPAB isoform 3 (UniProt Q99729)
inactive: nilotinib -0.012 | [1] 0.026 | dasatinib 0.022 | [2] 0.024 | [3] -0.028 | quisinostat 0.026 | tipifarnib 0.006 | [4] 0 | [5] -0.005 | [6] 0.012

INTS1 (UniProt Q8N201)
inactive: nilotinib -0.041 | [1] 0.012 | dasatinib -0.087 | [2] 0.035 | [3] 0.028 | quisinostat -0.01 | tipifarnib 0.017 | [4] 0.016 | [5] -0.038 | [6] 0.011

GRB10 (UniProt Q13322)
Chain of UniProt Q13322 (Q13322 whole entry, looked up): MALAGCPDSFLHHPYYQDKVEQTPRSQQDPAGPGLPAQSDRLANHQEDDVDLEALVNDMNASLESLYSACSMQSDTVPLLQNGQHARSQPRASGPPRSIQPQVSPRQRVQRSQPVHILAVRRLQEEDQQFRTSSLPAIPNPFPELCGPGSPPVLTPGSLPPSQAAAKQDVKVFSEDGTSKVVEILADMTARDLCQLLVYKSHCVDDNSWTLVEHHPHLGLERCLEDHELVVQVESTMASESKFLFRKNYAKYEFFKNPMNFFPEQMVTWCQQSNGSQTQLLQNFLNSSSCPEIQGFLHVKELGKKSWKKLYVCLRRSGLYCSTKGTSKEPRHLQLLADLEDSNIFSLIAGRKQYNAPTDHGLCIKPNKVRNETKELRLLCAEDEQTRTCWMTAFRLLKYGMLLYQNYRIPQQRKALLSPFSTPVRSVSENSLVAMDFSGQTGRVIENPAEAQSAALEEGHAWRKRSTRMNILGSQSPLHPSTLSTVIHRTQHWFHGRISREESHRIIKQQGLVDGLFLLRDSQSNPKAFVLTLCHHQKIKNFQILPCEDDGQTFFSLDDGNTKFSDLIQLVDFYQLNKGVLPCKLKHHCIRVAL
inactive: nilotinib 0.053 | [1] -0.028 | dasatinib -0.003 | [2] 0.026 | [3] 0.04 | quisinostat -0.065 | tipifarnib -0.058 | [4] 0.008 | [5] -0.056 | [6] 0.008

GNE isoform 2 (UniProt Q9Y223)
Chain of UniProt Q9Y223 (Q9Y223 whole entry, looked up): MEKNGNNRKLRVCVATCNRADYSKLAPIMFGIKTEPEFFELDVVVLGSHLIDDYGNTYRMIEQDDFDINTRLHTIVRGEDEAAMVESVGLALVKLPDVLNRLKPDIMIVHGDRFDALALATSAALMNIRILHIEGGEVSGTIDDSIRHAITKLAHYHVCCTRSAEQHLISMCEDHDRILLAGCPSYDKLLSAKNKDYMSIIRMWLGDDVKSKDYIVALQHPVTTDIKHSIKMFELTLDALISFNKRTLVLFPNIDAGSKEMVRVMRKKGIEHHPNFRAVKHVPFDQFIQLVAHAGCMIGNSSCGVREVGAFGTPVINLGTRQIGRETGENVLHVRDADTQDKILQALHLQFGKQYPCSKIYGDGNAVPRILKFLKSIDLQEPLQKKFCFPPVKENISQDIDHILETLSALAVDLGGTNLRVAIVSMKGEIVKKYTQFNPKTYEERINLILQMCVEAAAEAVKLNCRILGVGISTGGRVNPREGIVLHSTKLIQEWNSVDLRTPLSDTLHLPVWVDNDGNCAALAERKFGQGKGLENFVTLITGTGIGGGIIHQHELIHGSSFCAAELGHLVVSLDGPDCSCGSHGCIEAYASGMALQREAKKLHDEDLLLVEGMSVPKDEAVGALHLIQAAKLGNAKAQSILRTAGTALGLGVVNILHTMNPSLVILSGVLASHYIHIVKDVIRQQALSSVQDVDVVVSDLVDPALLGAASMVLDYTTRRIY
inactive: nilotinib -0.013 | [1] -0.003 | dasatinib 0.003 | [2] -0.081 | [3] 0.025 | quisinostat -0.042 | tipifarnib 0.008 | [4] 0.061 | [5] -0.008 | [6] -0.006

H2AFY (UniProt O75367)
inactive: nilotinib 0.013 | [1] 0.003 | dasatinib -0.087 | [2] -0.003 | [3] 0.005 | quisinostat -0.099 | tipifarnib 0.005 | [4] 0.058 | [5] 0.001 | [6] -0.034

KCTD20 (UniProt Q7Z5Y7)
Chain of UniProt Q7Z5Y7 (Q7Z5Y7 whole entry, looked up): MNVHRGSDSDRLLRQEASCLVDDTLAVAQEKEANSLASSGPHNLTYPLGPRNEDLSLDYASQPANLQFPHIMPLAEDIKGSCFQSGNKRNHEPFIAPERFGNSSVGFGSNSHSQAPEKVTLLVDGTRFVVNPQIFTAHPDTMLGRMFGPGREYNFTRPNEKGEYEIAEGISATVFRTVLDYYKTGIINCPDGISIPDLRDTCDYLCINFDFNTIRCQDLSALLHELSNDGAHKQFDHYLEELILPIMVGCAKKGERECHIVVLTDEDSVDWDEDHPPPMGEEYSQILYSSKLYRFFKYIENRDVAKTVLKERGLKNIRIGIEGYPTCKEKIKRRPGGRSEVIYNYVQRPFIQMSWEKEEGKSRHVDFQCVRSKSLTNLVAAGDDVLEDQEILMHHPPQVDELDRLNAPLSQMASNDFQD
inactive: nilotinib 0.054 | [1] -0.021 | dasatinib -0.096 | [2] 0.074 | [3] 0.039 | quisinostat -0.138 | tipifarnib -0.028 | [4] 0.109 | [5] 0.089 | [6] -0.007

GNB4 (UniProt Q9HAV0)
inactive: nilotinib -0.083 | [1] 0.055 | dasatinib 0.048 | [2] 0.127 | [3] -0.097 | quisinostat 0.042 | tipifarnib 0.048 | [4] -0.172 | [5] 0.028 | [6] 0.007

GRK6 isoform 2 (UniProt P43250)
inactive: nilotinib -0.024 | [1] 0.094 | dasatinib 0.023 | [2] 0.005 | [3] -0.014 | quisinostat -0.043 | tipifarnib 0 | [4] 0.012 | [5] 0.028 | [6] -0.097

HSP90AA4P (UniProt Q58FG1)
inactive: nilotinib -0.157 | [1] 0.052 | dasatinib 0.029 | [2] -0.062 | [3] 0.038 | quisinostat -0.145 | tipifarnib 0.01 | [4] -0.065 | [5] -0.047 | [6] -0.024

GMPS (UniProt P49915)
inactive: nilotinib -0.006 | [1] -0.019 | dasatinib -0.016 | [2] 0 | [3] 0 | quisinostat 0.041 | tipifarnib -0.008 | [4] 0.001 | [5] 0.001 | [6] 0.009

IMPDH1 isoform 6 (UniProt P20839)
Chain of UniProt P20839 (P20839 whole entry, looked up): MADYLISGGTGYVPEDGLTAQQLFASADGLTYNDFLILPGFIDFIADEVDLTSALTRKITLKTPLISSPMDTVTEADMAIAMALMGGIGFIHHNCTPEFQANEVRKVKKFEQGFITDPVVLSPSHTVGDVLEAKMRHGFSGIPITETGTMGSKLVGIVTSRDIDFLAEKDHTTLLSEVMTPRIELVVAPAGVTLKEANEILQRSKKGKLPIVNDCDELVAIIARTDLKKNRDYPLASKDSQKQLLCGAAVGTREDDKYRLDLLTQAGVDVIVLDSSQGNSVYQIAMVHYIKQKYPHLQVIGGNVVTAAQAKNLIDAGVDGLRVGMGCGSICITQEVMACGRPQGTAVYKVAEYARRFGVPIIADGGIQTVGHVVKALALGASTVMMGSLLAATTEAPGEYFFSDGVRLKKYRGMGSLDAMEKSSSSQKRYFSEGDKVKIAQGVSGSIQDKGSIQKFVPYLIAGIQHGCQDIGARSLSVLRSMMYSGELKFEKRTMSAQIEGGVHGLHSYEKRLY
inactive: nilotinib 0.008 | [1] -0.034 | dasatinib -0.033 | [2] 0.015 | [3] -0.006 | quisinostat -0.121 | tipifarnib -0.017 | [4] -0.007 | [5] -0.008 | [6] -0.012

HDHD5 (UniProt Q9BXW7)
inactive: nilotinib 0.157 | [1] -0.081 | dasatinib 0.023 | [2] -0.052 | [3] -0.042 | quisinostat -0.026 | tipifarnib -0.008 | [4] 0.028 | [5] -0.014 | [6] -0.036

HDAC2 (UniProt Q92769)
Chain of UniProt Q92769 (Q92769 whole entry, looked up): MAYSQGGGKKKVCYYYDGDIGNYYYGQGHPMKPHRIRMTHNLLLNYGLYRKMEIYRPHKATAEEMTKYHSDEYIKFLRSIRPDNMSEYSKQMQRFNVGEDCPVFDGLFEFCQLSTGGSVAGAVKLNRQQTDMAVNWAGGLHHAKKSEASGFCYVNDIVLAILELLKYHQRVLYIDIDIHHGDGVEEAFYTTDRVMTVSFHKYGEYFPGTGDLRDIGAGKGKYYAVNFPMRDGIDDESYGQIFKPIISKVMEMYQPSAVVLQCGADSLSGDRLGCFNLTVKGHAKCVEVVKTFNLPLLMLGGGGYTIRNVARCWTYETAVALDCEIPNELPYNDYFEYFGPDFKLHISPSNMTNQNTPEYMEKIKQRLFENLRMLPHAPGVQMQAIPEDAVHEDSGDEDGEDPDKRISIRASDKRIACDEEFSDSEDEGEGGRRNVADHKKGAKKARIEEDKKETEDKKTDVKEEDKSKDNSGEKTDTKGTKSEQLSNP
inactive: nilotinib -0.022 | [1] 0.014 | dasatinib -0.024 | [2] -0.013 | [3] 0.044 | tipifarnib -0.011 | [4] 0.018 | [5] 0.001 | [6] -0.031
active: quisinostat 0.635

HNRNPDL (UniProt O14979)
Chain of UniProt O14979 (O14979 whole entry, looked up): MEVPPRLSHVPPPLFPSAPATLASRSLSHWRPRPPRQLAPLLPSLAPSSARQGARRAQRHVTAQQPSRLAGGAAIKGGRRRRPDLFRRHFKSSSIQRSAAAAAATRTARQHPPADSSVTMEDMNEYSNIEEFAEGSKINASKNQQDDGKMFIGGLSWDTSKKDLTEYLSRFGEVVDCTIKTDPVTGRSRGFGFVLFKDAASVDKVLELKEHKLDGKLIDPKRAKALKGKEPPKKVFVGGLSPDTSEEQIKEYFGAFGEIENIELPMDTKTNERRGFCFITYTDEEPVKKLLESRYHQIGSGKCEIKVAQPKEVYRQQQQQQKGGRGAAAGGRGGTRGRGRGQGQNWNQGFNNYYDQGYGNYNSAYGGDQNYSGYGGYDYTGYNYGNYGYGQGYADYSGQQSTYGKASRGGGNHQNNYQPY
inactive: nilotinib -0.208 | [1] 0.036 | dasatinib 0.016 | [2] -0.018 | [3] -0.005 | quisinostat 0.074 | tipifarnib -0.002 | [4] -0.062 | [5] -0.008 | [6] 0.004
